Experimental data reported in the supplement of paper PMC6555819.

Key:
Assay in all cases: PBM binding z-score (relative to random genomic background probes); higher = stronger binding; sequences stand for … in GC…GCGATTGACAGCGTAGAATGAAGG
[1] = test system: FXR:RXRa (NR concentration 270 nM, RXRa partner concentration 90 nM)
In short: (§1)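 The probes on custom Agilent 4×180K protein-binding microarrays were double-stranded, with 34-nt variable regions bearing direct-repeat seeds, single-nucleotide variants, half-site ablations and random human genomic background sequences. Incubation lasted 1 h with ligand-free nuclear receptor dimers in PBS pH 7.4, 2% milk, 0.02% Triton X-100, 1 mM DTT, 0.2 mg/mL BSA and 0.4 mg/ml salmon testes DNA. Antibodies against each partner (one per run) detected bound dimers, and fluorescence scans were regression-normalized. Binding z-scores take the random background probes as reference.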

[2] = test system: LXRa:RXRa (NR concentration 270 nM, RXRa partner concentration 90 nM)
In short: as §1

[3] = test system: LXRa homodimer (NR concentration 270 nM)
In short: as §1

[4] = test system: LXRb:RXRa (NR concentration 270 nM, RXRa partner concentration 90 nM)
In short: as §1

[5] = test system: LXRb homodimer (NR concentration 270 nM)
In short: as §1

[6] = test system: PPARa:RXRa (NR concentration 270 nM, RXRa partner concentration 90 nM)
In short: as §1

[7] = test system: PPARg:RXRa (NR concentration 180 nM, RXRa partner concentration 90 nM)
In short: as §1

[8] = test system: PPARg:RXRa 270nM:90nM, anti-RXR (NR concentration 270 nM, RXRa partner concentration 90 nM)
In short: as §1

[9] = test system: PPARg:RXRa 30nM:10nM, anti-RXR (NR concentration 30 nM, RXRa partner concentration 10 nM)
In short: as §1

[10] = test system: PPARg:RXRa 90nM:30nM, anti-RXR (NR concentration 90 nM, RXRa partner concentration 30 nM)
In short: as §1

| Sequence | PBM binding z-score [1] | PBM binding z-score [2] | PBM binding z-score [3] | PBM binding z-score [4] | PBM binding z-score [5] | PBM binding z-score [6] | PBM binding z-score [7] | PBM binding z-score [8] | PBM binding z-score [9] | PBM binding z-score [10] |
| --- | --- | --- | --- | --- | --- | --- | --- | --- | --- | --- |
| TCTTGTAGATCAATAGAGGTCAAGAAAGTGCGCT | 3.34 | 5.24 | 3.98 | 4.27 | 1.1 | 4.19 | 1.36 | 3.32 | 3.08 | 3.18 |
| CAAACTAGGTCACGTAAGGTCAAAGTCGAATGAC | 6.98 | 8.26 | 7.28 | 7.56 | 2.27 | 6.49 | 10.1 | 8.07 | 6.4 | 8.05 |
| CTCGAAAGGTCGTTTGAGGTGAGTATACGGATAA | 6.16 | 4.77 | 0.74 | 3.96 | 1.09 | 4.99 | 2.46 | 3.47 | 1.38 | 2.14 |
| TAGCCTAGGTCAGCTCGGGCCAGTATACGCTATA | 2.43 | 1.05 | -0.68 | 0.599 | -1.22 | 1.66 | 0.605 | 0.958 | -0.317 | 0.418 |
| TCTATTAGTTGATTAGGGCAACCGGAACAGCGGA | 0.61 | 0.628 | 0.183 | 0.539 | 0.503 | 0.953 | 0.188 | 1.84 | 3.7 | 2.79 |
| CGAACTAGGTCATCCAGGATAGTGAATACATTGA | 4.33 | 2.51 | 0.425 | 2.22 | -0.0288 | 4.87 | 7.49 | 6.2 | 3.48 | 5.72 |
| CTACCAATGTGAACAAGGTCGTTGATTACTATTC | 0.783 | 1.15 | 0.608 | 1.83 | 0.441 | 1.51 | 0.331 | 0.322 | 0.12 | 0.449 |
| ACAGACAGGTGATGAAGGTAACTCCGGCTATCAT | 0.229 | 0.181 | -0.0879 | -0.149 | -0.444 | 0.23 | 0.658 | -0.261 | -0.0835 | -0.0688 |
| CGTCCAAGGTCAGCTGGTCAGTGAAAGCGACGTG | 5.24 | 3.28 | -0.407 | 2.31 | -0.208 | 3.99 | 2.08 | 2.85 | 0.432 | 1.47 |
| CTCGAAAGGTCGGGTGAGGTGAGTATACGGATAA | 3 | 2.3 | 0.0705 | 2.18 | 0.195 | 3.49 | 1.32 | 1.78 | 0.448 | 1.04 |
| TAGCCTGGGTCATTCAGGGGCCAGTATAGAAAGC | 3.88 | 2.28 | -0.548 | 2.04 | 0.00492 | 3.65 | 2.29 | 2.38 | 0.19 | 1.47 |
| GCAGCTAGGTCAACTGATGGTCAGCTAAAGCTCG | 3.76 | 2.29 | -0.24 | 1.56 | -0.578 | 3.37 | 2.48 | 3.01 | 0.457 | 1.89 |
| CAAACTAGGTCACGAAAGCTCAAAGTCGAATGAC | 4.45 | 3.66 | 0.551 | 2.56 | 0.287 | 5.46 | 9.27 | 7.24 | 5.74 | 7.12 |
| GCTGCGAGGTCAGGTTGGTCAGCTAACGGGTACG | 5.45 | 3.46 | 0.305 | 2.93 | 0.482 | 4.38 | 2.49 | 2.99 | 0.517 | 1.75 |
| TCATAAAGGTAAAGGTGAAAGTCGAACGATATGA | 1.63 | 1.78 | -0.143 | 1.63 | -0.307 | 3.51 | 4.7 | 5.2 | 5.07 | 5.53 |
| CAAACTAGGTCACCGGAAGGTCCAAGTCCGCATG | 4.24 | 3.41 | 0.716 | 2.42 | 0.547 | 5.28 | 8.9 | 7.31 | 5.06 | 7.02 |
| GCAAGCAGGCCATTTGGGTCACTCAATGACGGGC | 0.00635 | -0.402 | -0.429 | -0.137 | -0.801 | 1.34 | 0.661 | 0.661 | -0.408 | 0.131 |
| ATGCCAAGGTGATCGTGAGGTCGTTGATACTAAC | 1.44 | 0.89 | 0.206 | 0.945 | -0.844 | 1.55 | 0.467 | 0.399 | -0.303 | 0.00157 |
| CCTTACGGGTCACTGACAGGTTATAGAATTTGGA | 5.11 | 4.02 | 0.265 | 3.45 | 0.0176 | 4.89 | 4.24 | 4.49 | 1.75 | 3.35 |
| GTTAGCAGGCCATTTGGGTCACTCAATGACGGGC | 0.439 | 0.0472 | -0.523 | 0.205 | -0.589 | 1.36 | 0.776 | 0.698 | -0.489 | 0.0806 |
| ATATCTAGGTTATCGGGTCATTCAGTTTGCGCAT | 3.27 | 3.47 | 2.2 | 3.33 | 1.83 | 4.98 | 6.91 | 6.17 | 4.2 | 6.24 |
| CGTCCAAGGTCATAGGAGGTAAGTGAAGACAGAT | 7.22 | 5.32 | 0.86 | 3.76 | 0.57 | 5.49 | 4.65 | 4.94 | 1.76 | 3.49 |
